From PubChem BioAssay (NCI)
This is part of a sample that, as a whole, favours compounds with a hit. Of some 83,000 tested, about 20% had one in any assay.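 Cell lines were cultured in 96-well plates, exposed to a single compound concentration, and assessed for percent growth 48 hours later.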 Values without a mark were called inactive. Active and inactive are the calls of the source. How the source made its calls: active means growth percent below 10; inactive means the rest.

Tested on: K-562 leukemia
Test: NCI-60 one-dose screen, 48 h (100 = growth as untreated, 0 = no growth, -100 = all killed)
Conditions: 10 µM unless noted

**Q.** Which growth does the source give for `Cc1nn(-c2ccccc2)c(Oc2ccc(Cl)cc2)c1/C=N\N=c1/sc2ccccc2n1C` here?
**A.** 81%

**Q.** How did the growth turn out when `CC(C)Sc1nc(NNC(N)=S)c(C#N)c(-c2ccc(F)cc2)n1` was run?
**A.** 92.5%

**Q.** With `NC(=O)c1ccc[n+](Cc2ccc(Cl)cc2Cl)c1` as the compound, how does the growth read?
**A.** 92.9%

**Q.** `CCCCCCCC/C=C\CCCCCCCCOc1ccccc1CC(=O)NCC[N+](C)(C)C` was tested. Which growth did it give?
**A.** 54.6%

**Q.** `O=C1Nc2ccccc2/C1=C/c1cn(C(=O)c2ccc(Cl)cc2)c2ccccc12` was tested. Which growth did it give?
**A.** 85.7%

**Q.** `O=C1/C(=C\c2cccnc2)SC(=S)N1CCc1ccc(O)cc1` was tested. Which growth did it give?
**A.** 36%

**Q.** Which growth does the source give for `COc1ccc(C2C(c3nn[nH]n3)=C(N)Oc3c2ccc2ccccc32)cc1` (stereo unspecified) here?
**A.** 19.2%

**Q.** With `COc1ccc(NC(=O)CSc2nnc(-c3cc(-c4ccc(S(N)(=O)=O)cc4)nc4ccccc34)n2-c2ccccc2)cc1` as the compound, how does the growth read?
**A.** 66.4%

**Q.** How did the growth turn out when `COc1ccc(-c2csc(C3=C(O)CN(C(C)C)C3=N)n2)cc1OC` was run?
**A.** 87.7%

**Q.** For `Cn1cc(-c2csc(-c3ccccc3)n2)c2cccnc21`, which growth is on record?
**A.** 1.43% [100 µM] (active)

**Q.** For `CCN1CCN(c2cc(C)nc(NCc3cc(Nc4ccnc5cc(Cl)ccc45)ccc3F)n2)CC1`, which growth is on record?
**A.** 4.69% (active)

**Q.** For `C#CCOc1nc(C)cc(C)c1C#N`, which growth is on record?
**A.** 100%

**Q.** For `Cc1cc(O)c(C2=NN(c3ccc(S(N)(=O)=O)cc3)C(c3ccccc3Cl)C2)cc1Cl` (stereo unspecified), which growth is on record?
**A.** -18% (active)

**Q.** With `N#Cc1c(-c2cccc(Cl)c2)cc(-c2cccc(Cl)c2)[nH]c1=O` as the compound, how does the growth read?
**A.** 27.1%

**Q.** For `N=c1sc(Cc2ccc(Cl)cc2)cn1CC(=O)c1ccc(F)cc1`, which growth is on record?
**A.** 25.6%

**Q.** `COc1cc(CCC[P+](c2ccccc2)(c2ccccc2)c2ccccc2)cc2c1OCO2` was tested. Which growth did it give?
**A.** 21.8%

**Q.** `CCCCc1ccc(Nc2ccc(Nc3ccc(CCCC)cc3S(=O)(=O)O)c3c2C(=O)c2ccccc2C3=O)c(S(=O)(=O)O)c1` was tested. Which growth did it give?
**A.** 114%

**Q.** Which growth does the source give for `COc1ccc2occ(C3=C(c4c[nH]c5ccccc45)C(=O)N(O)C3=O)c2c1` here?
**A.** 87.3%

**Q.** How did the growth turn out when `CC1(C)OC2C(CO[Si](C)(C)C(C)(C)C)OC(n3c(I)c(C#C[Si](C)(C)C)c(=O)[nH]c3=O)C2O1` (stereo unspecified) was run?
**A.** 67.5%

**Q.** With `Cc1ccc(S(=O)(=O)NCC[C@@H]2C[C@H]2c2cc3ccccc3s2)cc1` as the compound, how does the growth read?
**A.** 85.1%

**Q.** How did the growth turn out when `NC[C@H](O)c1ccc(O)c(O)c1` was run?
**A.** 106%

**Q.** `C=C(C)[C@@H]1CC[C@]2(C(=O)NC3CCCCC3)CC[C@]3(C)[C@H](CC[C@@H]4[C@@]5(C)CCC(=O)C(C)(C)[C@@H]5CC[C@]43C)[C@@H]12` was tested. Which growth did it give?
**A.** 84.2%

**Q.** `N=C1CCC(=N)c2c1c(O)c1ccccc1c2O` was tested. Which growth did it give?
**A.** 65.1%

**Q.** `COC(=O)[C@]12CC[C@@H](C)[C@H](C)[C@@H]1C1=CC[C@@H]3[C@@]4(C)C(C=O)=C[C@@](C)(COC(C)=O)[C@@H]4C(=O)C[C@@]3(C)[C@]1(C)CC2` was tested. Which growth did it give?
**A.** 24.3%

**Q.** How did the growth turn out when `COc1cc(/C=N/Nc2ncc(-c3cc4cc5c(cc4o3)OCO5)s2)cc(OC)c1OC` was run?
**A.** 30.1%

**Q.** Which growth does the source give for `OC(c1cccc(-n2ccc(C(F)(F)F)n2)c1)c1cnccc1NC1CCCCCC1` (stereo unspecified) here?
**A.** 3.64% (active)

**Q.** How did the growth turn out when `COc1ccc(-c2[nH]c(=S)n(C(CC3(C)NCC(=O)N3n3c(-c4ccccc4)cc(C)nc3=S)c3ccc(OC)cc3)c(=O)c2Br)cc1` (stereo unspecified) was run?
**A.** 14.8%

**Q.** For `Cc1ccc(Cl)c(NS(=O)(=O)c2ccc(-c3cnc(C4CC4)o3)cc2)c1`, which growth is on record?
**A.** 8.53% (active)

**Q.** How did the growth turn out when `O=C(NC(Cc1nnc2n(Cc3ccccc3)c(=O)c3c4c(sc3n12)CCCC4)c1ccc(Cl)cc1)c1ccccc1` (stereo unspecified) was run?
**A.** 91.9%

**Q.** With `Cc1c(O)cc(-c2cnc(N/N=C\c3ccc(Cl)cc3)s2)c(O)c1C` as the compound, how does the growth read?
**A.** 72.2%

**Q.** With `CCN(CC)CCn1nc2c3c(cccc3c1=O)-c1ccccc1-2` as the compound, how does the growth read?
**A.** 13.8%

**Q.** For `Fc1c[c-]c(-c2ccccn2)c(F)c1.[CH3-].[Pt+2].c1ccc(P(C[PH+](c2ccccc2)c2ccccc2)c2ccccc2)cc1`, which growth is on record?
**A.** 4.93% (active)

**Q.** For `CCN1C(=O)N(CC)C2Nn3c(s/c(=C\c4cccc([N+](=O)[O-])c4)c3=O)=NC21` (stereo unspecified), which growth is on record?
**A.** 19.9%

**Q.** For `N#C/C(=C/C=C/c1cccc(Cl)c1)S(=O)c1ccccc1` (stereo unspecified), which growth is on record?
**A.** 2.14% (active)

**Q.** `Oc1c(CN2CCCC2)cc(COCc2ccc(Br)cc2)c2cccnc12` was tested. Which growth did it give?
**A.** 8.51% (active)

**Q.** `O=C(CCCCCCN1CC(=O)N2[C@@H](c3ccccc3Cl)c3[nH]c4ccccc4c3C[C@H]2C1=O)NO` was tested. Which growth did it give?
**A.** 25.7%

**Q.** Which growth does the source give for `COc1ccc(C2CC(c3cccc(OC)c3)=NN2C(=O)c2cc(OC)c(OC)c(OC)c2)cc1` (stereo unspecified) here?
**A.** 5.93% (active)

**Q.** `CCc1c2c(nc3ccc(OC(=O)OCc4ccc(B5OC(C)(C)C(C)(C)O5)cc4)cc13)-c1cc3c(c(=O)n1C2)COC(=O)[C@]3(O)CC` was tested. Which growth did it give?
**A.** 13.1%

Tested on: MALME-3M melanoma
Test: as above
Conditions: 10 µM unless noted

**Q.** `Cc1nn(-c2ccccc2)c(Oc2ccc(Cl)cc2)c1/C=N\N=c1/sc2ccccc2n1C` was tested. Which growth did it give?
**A.** 98.2%

**Q.** How did the growth turn out when `CC(C)Sc1nc(NNC(N)=S)c(C#N)c(-c2ccc(F)cc2)n1` was run?
**A.** 117%

**Q.** Which growth does the source give for `NC(=O)c1ccc[n+](Cc2ccc(Cl)cc2Cl)c1` here?
**A.** 100%

**Q.** Which growth does the source give for `CCCCCCCC/C=C\CCCCCCCCOc1ccccc1CC(=O)NCC[N+](C)(C)C` here?
**A.** 89.8%

**Q.** `O=C1Nc2ccccc2/C1=C/c1cn(C(=O)c2ccc(Cl)cc2)c2ccccc12` was tested. Which growth did it give?
**A.** 118%

**Q.** For `O=C1/C(=C\c2cccnc2)SC(=S)N1CCc1ccc(O)cc1`, which growth is on record?
**A.** 79.6%

**Q.** `COc1ccc(C2C(c3nn[nH]n3)=C(N)Oc3c2ccc2ccccc32)cc1` (stereo unspecified) was tested. Which growth did it give?
**A.** 63.7%

**Q.** How did the growth turn out when `COc1ccc(NC(=O)CSc2nnc(-c3cc(-c4ccc(S(N)(=O)=O)cc4)nc4ccccc34)n2-c2ccccc2)cc1` was run?
**A.** 77.5%

**Q.** `COc1ccc(-c2csc(C3=C(O)CN(C(C)C)C3=N)n2)cc1OC` was tested. Which growth did it give?
**A.** 96.4%

**Q.** How did the growth turn out when `Cn1cc(-c2csc(-c3ccccc3)n2)c2cccnc21` was run?
**A.** -44.2% [100 µM] (active)

**Q.** How did the growth turn out when `CCN1CCN(c2cc(C)nc(NCc3cc(Nc4ccnc5cc(Cl)ccc45)ccc3F)n2)CC1` was run?
**A.** 107%

**Q.** For `C#CCOc1nc(C)cc(C)c1C#N`, which growth is on record?
**A.** 99%

**Q.** `Cc1cc(O)c(C2=NN(c3ccc(S(N)(=O)=O)cc3)C(c3ccccc3Cl)C2)cc1Cl` (stereo unspecified) was tested. Which growth did it give?
**A.** 34.9%

**Q.** For `N#Cc1c(-c2cccc(Cl)c2)cc(-c2cccc(Cl)c2)[nH]c1=O`, which growth is on record?
**A.** 69%

**Q.** `N=c1sc(Cc2ccc(Cl)cc2)cn1CC(=O)c1ccc(F)cc1` was tested. Which growth did it give?
**A.** 87.4%

**Q.** With `COc1cc(CCC[P+](c2ccccc2)(c2ccccc2)c2ccccc2)cc2c1OCO2` as the compound, how does the growth read?
**A.** 14.6%

**Q.** For `CCCCc1ccc(Nc2ccc(Nc3ccc(CCCC)cc3S(=O)(=O)O)c3c2C(=O)c2ccccc2C3=O)c(S(=O)(=O)O)c1`, which growth is on record?
**A.** 110%

**Q.** How did the growth turn out when `COc1ccc2occ(C3=C(c4c[nH]c5ccccc45)C(=O)N(O)C3=O)c2c1` was run?
**A.** 112%

**Q.** `CC1(C)OC2C(CO[Si](C)(C)C(C)(C)C)OC(n3c(I)c(C#C[Si](C)(C)C)c(=O)[nH]c3=O)C2O1` (stereo unspecified) was tested. Which growth did it give?
**A.** 109%

**Q.** With `Cc1ccc(S(=O)(=O)NCC[C@@H]2C[C@H]2c2cc3ccccc3s2)cc1` as the compound, how does the growth read?
**A.** 99.8%

**Q.** With `NC[C@H](O)c1ccc(O)c(O)c1` as the compound, how does the growth read?
**A.** 111%

**Q.** For `C=C(C)[C@@H]1CC[C@]2(C(=O)NC3CCCCC3)CC[C@]3(C)[C@H](CC[C@@H]4[C@@]5(C)CCC(=O)C(C)(C)[C@@H]5CC[C@]43C)[C@@H]12`, which growth is on record?
**A.** 84.2%

**Q.** Which growth does the source give for `N=C1CCC(=N)c2c1c(O)c1ccccc1c2O` here?
**A.** 135%

**Q.** Which growth does the source give for `COC(=O)[C@]12CC[C@@H](C)[C@H](C)[C@@H]1C1=CC[C@@H]3[C@@]4(C)C(C=O)=C[C@@](C)(COC(C)=O)[C@@H]4C(=O)C[C@@]3(C)[C@]1(C)CC2` here?
**A.** 65.7%

**Q.** `COc1cc(/C=N/Nc2ncc(-c3cc4cc5c(cc4o3)OCO5)s2)cc(OC)c1OC` was tested. Which growth did it give?
**A.** 93.8%

**Q.** How did the growth turn out when `OC(c1cccc(-n2ccc(C(F)(F)F)n2)c1)c1cnccc1NC1CCCCCC1` (stereo unspecified) was run?
**A.** -79% (active)

**Q.** Which growth does the source give for `COc1ccc(-c2[nH]c(=S)n(C(CC3(C)NCC(=O)N3n3c(-c4ccccc4)cc(C)nc3=S)c3ccc(OC)cc3)c(=O)c2Br)cc1` (stereo unspecified) here?
**A.** 90.2%

**Q.** `Cc1ccc(Cl)c(NS(=O)(=O)c2ccc(-c3cnc(C4CC4)o3)cc2)c1` was tested. Which growth did it give?
**A.** 62.4%

**Q.** For `O=C(NC(Cc1nnc2n(Cc3ccccc3)c(=O)c3c4c(sc3n12)CCCC4)c1ccc(Cl)cc1)c1ccccc1` (stereo unspecified), which growth is on record?
**A.** 75.4%

**Q.** How did the growth turn out when `Cc1c(O)cc(-c2cnc(N/N=C\c3ccc(Cl)cc3)s2)c(O)c1C` was run?
**A.** 107%

**Q.** Which growth does the source give for `CCN(CC)CCn1nc2c3c(cccc3c1=O)-c1ccccc1-2` here?
**A.** -9.04% (active)

**Q.** `Fc1c[c-]c(-c2ccccn2)c(F)c1.[CH3-].[Pt+2].c1ccc(P(C[PH+](c2ccccc2)c2ccccc2)c2ccccc2)cc1` was tested. Which growth did it give?
**A.** -83.2% (active)

**Q.** With `CCN1C(=O)N(CC)C2Nn3c(s/c(=C\c4cccc([N+](=O)[O-])c4)c3=O)=NC21` (stereo unspecified) as the compound, how does the growth read?
**A.** 57.8%

**Q.** How did the growth turn out when `N#C/C(=C/C=C/c1cccc(Cl)c1)S(=O)c1ccccc1` (stereo unspecified) was run?
**A.** -41.5% (active)

**Q.** How did the growth turn out when `Oc1c(CN2CCCC2)cc(COCc2ccc(Br)cc2)c2cccnc12` was run?
**A.** -3.92% (active)

**Q.** With `O=C(CCCCCCN1CC(=O)N2[C@@H](c3ccccc3Cl)c3[nH]c4ccccc4c3C[C@H]2C1=O)NO` as the compound, how does the growth read?
**A.** 21.9%

**Q.** `COc1ccc(C2CC(c3cccc(OC)c3)=NN2C(=O)c2cc(OC)c(OC)c(OC)c2)cc1` (stereo unspecified) was tested. Which growth did it give?
**A.** 37.7%

**Q.** With `CCc1c2c(nc3ccc(OC(=O)OCc4ccc(B5OC(C)(C)C(C)(C)O5)cc4)cc13)-c1cc3c(c(=O)n1C2)COC(=O)[C@]3(O)CC` as the compound, how does the growth read?
**A.** -43.9% (active)
